# Values joined by “and” are separate entries in the source; they are usually repeats but may differ in a detail not shown here. Equal values may be shown once. Results filed as inconclusive are left out. A call without a number means that no potency is given here. Values without a mark were called inactive. Active and inactive are the calls of the source. Calls follow the shape of the dose curve; as a rule, active = well fitted inhibition curve with a large enough effect; inconclusive = small, poorly fitted or top-dose-only effect; inactive = flat fitted curve, though single readings scatter.
# Legend:
# PC26 = assay: qHTS profiling for inhibitors of Plasmodium falciparum proliferation (AID 504749); conditions: P. falciparum in erythrocytes, SYBR Green DNA, 72 h; series mostly up to 28.7 µM
# Outline: (§1)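 Infected RBCs, 0.3% parasitemia/2.5% Hct final; cpd 72 h, 37 C, 5% CO2; lysis buffer with saponin/triton/SYBR Green I, o/n RT dark; FI 485/535; norm. to artemisinin (0.29 uM) and DMSO.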
# PC49 = assay: as above; conditions: P. falciparum in erythrocytes, SYBR Green DNA, 72 h; series mostly up to 28.7 µM
# Outline: as §1
# TAB109 = assay: as above; conditions: P. falciparum in erythrocytes, SYBR Green DNA, 72 h; series mostly up to 28.7 µM
# Outline: as §1
# TAB113 = assay: as above; conditions: P. falciparum in erythrocytes, SYBR Green DNA, 72 h; series mostly up to 28.7 µM
# Outline: as §1
# TAB165 = assay: as above; conditions: P. falciparum in erythrocytes, SYBR Green DNA, 72 h; series mostly up to 28.7 µM
# Outline: as §1
# W2 = assay: as above; conditions: P. falciparum in erythrocytes, SYBR Green DNA, 72 h; series mostly up to 28.7 µM
# Outline: as §1
# CRL-7250 = normal cell line; assay: Cytotoxic Profiling of Annotated Libraries Using Quantitative High-Throughput Screening (AID 1296008); conditions: Five cell lines viability, CellTiter-Glo ATP luminescence, 48-72 h; max response: stronger effect = lower value
# Outline: (§2)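 Cytotoxicity was measured as CellTiter-Glo ATP luminescence, read after 10 min at room temperature. Compound treatment of the cells lasted 48 or 72 hr at 37 degrees Celsius in a qHTS format.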
# HEK293 = assay: as above; conditions: Five cell lines viability, CellTiter-Glo ATP luminescence, 48-72 h; max response: stronger effect = lower value
# Outline: as §2
# HaCat = assay: as above; conditions: Five cell lines viability, CellTiter-Glo ATP luminescence, 48-72 h; max response: stronger effect = lower value
# Outline: as §2
# SC27B = assay: qHTS profiling for inhibitors of Plasmodium falciparum proliferation (AID 504749); conditions: P. falciparum in erythrocytes, SYBR Green DNA, 72 h; series mostly up to 28.7 µM
# Outline: as §1
# Also: nearly all actives have a fitted effect of over 60% in size.
# Potency is read from the fitted curve at half-maximal effect.
structure (smiles),measurement,setting,value
CCOC(=O)CC(SP(=S)(OC)OC)C(=O)OCC (stereo not given),Potency,PC26,inactive
same,Potency,PC49,inactive
same,Potency,TAB109,inactive
same,Potency,TAB113,inactive
same,Potency,TAB165,inactive
CC(C)c1cccc(C(C)C)c1O,Potency,PC49,inactive
same,Potency,TAB109,inactive
same,Potency,TAB113,inactive
same,Potency,TAB165,inactive
CC(C)(C)NCC(O)c1ccccc1Cl (stereo not given),Potency,PC49,12.6 µM (active)
same,Potency,W2,6.01 µM (active)
same,max response,CRL-7250,-15.1%
same,max response,HEK293,-2.46%
same,max response,HaCat,-8.54%
CC(=O)C1CCOC1=O (stereo not given),outcome,CRL-7250,inactive
same,outcome,HaCat,inactive
Oc1ccc(Cl)cc1,Potency,PC26,inactive
same,Potency,PC49,inactive
same,Potency,SC27B,inactive
same,Potency,TAB109,inactive
same,Potency,TAB113,inactive
same,Potency,TAB165,inactive
same,Potency,W2,inactive
same,max response,CRL-7250,-6.01%
same,outcome,HEK293,inactive
same,outcome,HaCat,inactive
Nc1nc(N)nc(NC2CC2)n1,Potency,PC26,inactive
same,Potency,PC49,inactive
same,Potency,SC27B,inactive
same,Potency,TAB109,inactive
same,Potency,TAB113,inactive
same,Potency,TAB165,inactive
same,Potency,W2,inactive
same,max response,CRL-7250,-14.4%
same,max response,HEK293,-46.2%
C=CCC1(C(C)CC)C(=O)NC(=O)NC1=O (stereo not given),outcome,CRL-7250,inactive
same,max response,HEK293,4.61%
same,max response,HaCat,2.69%
O=C(O)c1ccc(=O)[nH]c1,outcome,CRL-7250,inactive
same,max response,HEK293,-0.0722%
same,outcome,HaCat,inactive
CCCCCCCCCC(=O)O[C@H]1CC[C@H]2[C@@H]3CCC4=CC(=O)CC[C@@H]4[C@H]3CC[C@]12C,Potency,PC26,inactive
same,Potency,PC49,inactive
same,Potency,SC27B,inactive
same,Potency,TAB109,inactive
same,Potency,TAB113,inactive
same,Potency,TAB165,inactive
same,outcome,CRL-7250,inactive
same,max response,HEK293,-2.03%
same,max response,HaCat,4.55%
CC(C)(C)NCC(O)c1cc(Cl)c(N)c(C(F)(F)F)c1 (stereo not given),Potency,PC49,11.2 µM (active)
same,Potency,TAB165,7.94 µM (active)
same,Potency,W2,5.36 µM (active)
same,outcome,CRL-7250,inactive
same,outcome,HEK293,inactive
same,max response,HaCat,-13.5%
NNc1ccccc1,Potency,PC26,inactive
same,Potency,PC49,inactive
same,Potency,SC27B,inactive
same,Potency,TAB109,inactive
same,Potency,TAB113,inactive
same,Potency,TAB165,inactive
same,outcome,CRL-7250,inactive
same,max response,HEK293,3.08%
same,max response,HaCat,1.05%
NC(=O)CS(=O)C(c1ccccc1)c1ccccc1 (stereo not given),Potency,PC26,inactive
same,Potency,PC49,inactive
same,Potency,SC27B,inactive
same,Potency,TAB109,inactive
same,Potency,TAB113,inactive
same,Potency,TAB165,inactive
same,Potency,W2,inactive
same,max response,CRL-7250,1.08%
same,max response,HEK293,2.52%
same,max response,HaCat,-6.49%
C[C@]12CC[C@H]3[C@@H](CCC4=CC(=O)CC[C@@H]43)[C@@H]1CC[C@@H]2OC(=O)CCc1ccco1,max response,CRL-7250,-3%
same,outcome,HaCat,inactive
CN1C(=O)COc2c(C(=O)NC3CN4CCC3CC4)cc(Cl)cc21 (stereo not given),Potency,PC26,inactive
same,Potency,PC49,inactive
same,Potency,SC27B,inactive
same,Potency,TAB109,inactive
same,Potency,TAB113,inactive
same,Potency,TAB165,inactive
same,Potency,W2,inactive
same,max response,CRL-7250,-5.92%
same,max response,HEK293,-5.69% and -2.96%
same,max response,HaCat,-0.711% and 2.67%
CCCCCCC(=O)CCCCCC/C=C/C[C@@H](O)[C@H](O)[C@@](N)(CO)C(=O)O,Potency,PC26,inactive
same,Potency,PC49,inactive
same,Potency,SC27B,inactive
same,Potency,TAB109,inactive
same,Potency,TAB113,inactive
same,Potency,TAB165,inactive
same,max response,CRL-7250,-1.04%
same,max response,HEK293,-0.716%
O=P1(N(CCCl)CCCl)NCCCO1 (stereo not given),Potency,PC26,inactive
same,Potency,PC49,inactive
same,Potency,SC27B,inactive
same,Potency,TAB109,inactive
same,Potency,TAB113,inactive
same,Potency,TAB165,inactive
same,Potency,W2,inactive
same,max response,CRL-7250,-3.83% and -4.06%
same,max response,HEK293,-27.8% and -15.3%
same,max response,HaCat,-5.79%
same,outcome,HaCat,inactive
CN(C)CCc1c[nH]c2cccc(OP(=O)(O)O)c12,max response,CRL-7250,-37.9%
same,max response,HaCat,4.32%
CCN(CC)C(=O)[C@@H]1C=C2c3cccc4[nH]cc(c34)C[C@H]2N(C)C1,max response,CRL-7250,-10.2%
same,Potency,HEK293,80 µM (active)
same,max response,HaCat,1.44%
CCCOC(=O)c1cncn1C(C)c1ccccc1 (stereo not given),max response,CRL-7250,-1.16%
same,max response,HEK293,1.16%
same,outcome,HaCat,inactive
O=C1OC(c2ccc(O)c(S(=O)(=O)O)c2)(c2ccc(O)c(S(=O)(=O)O)c2)c2c(Br)c(Br)c(Br)c(Br)c21,Potency,PC26,inactive
same,Potency,PC49,inactive
same,Potency,SC27B,inactive
same,Potency,TAB109,inactive
same,Potency,TAB113,inactive
same,Potency,TAB165,inactive
same,Potency,W2,inactive
same,max response,CRL-7250,-1.01%
same,outcome,HEK293,inactive
same,outcome,HaCat,inactive
O=C(O)CCCc1ccc(N(CCCl)CCCl)cc1,Potency,PC26,inactive
same,Potency,PC49,inactive
same,Potency,SC27B,inactive
same,Potency,TAB109,inactive
same,Potency,TAB113,inactive
same,Potency,TAB165,inactive
same,outcome,CRL-7250,inactive
same,max response,HEK293,-24.7%
same,outcome,HaCat,inactive
Nc1ccc([As](=O)(O)O)cc1,Potency,PC26,inactive
same,Potency,PC49,inactive
same,Potency,SC27B,inactive
same,Potency,TAB109,inactive
same,Potency,TAB113,inactive
same,Potency,TAB165,inactive
same,max response,CRL-7250,1.05%
same,max response,HEK293,-6.15%
same,max response,HaCat,-3.33%
CC(=O)NC1CCSC1=O (stereo not given),max response,CRL-7250,-4.93%
same,outcome,HEK293,inactive
same,max response,HaCat,-1.96%
COP(=S)(OC)Oc1ccc(S(=O)(=O)N(C)C)cc1,Potency,PC26,inactive
same,Potency,PC49,inactive
same,Potency,SC27B,inactive
same,Potency,TAB109,inactive
same,Potency,TAB113,inactive
same,Potency,TAB165,inactive
same,Potency,W2,inactive
same,max response,CRL-7250,4.64%
same,max response,HEK293,-6.52%
same,max response,HaCat,-5.18%
